Molecules are shown by their SMILES. The campaign covered roughly 10,000 compounds. About 20 (0.2%) were called active. The list comes from a sample in which actives are over-represented; it also holds similar structures and randomly drawn compounds. Unmarked numbers belong to inactive results.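 How the source made its calls: active means a compound raising TNF-alpha-driven VCAM-1 surface staining, with its hit status upheld on visual or statistical review; inactive means the rest, including hits rejected on review.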

The nature of the assay: enhancers of VCAM-1 display on endothelial cells, cell-based, plate reader, pooled HUVEC, TNFa stimulus (AID 455).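 On augmentation: 0% = TNFa plus DMSO wells and 100% = a visually confirmed top hit.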 The following applies: HUVEC TNFa-induced VCAM-1 immunofluorescence; active compounds read high, 100% set by best visually verified hit,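 tested at 5 µM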.
Regarding `O=C(CSc1nnc2ccccn12)NCCN1C(=O)CSC1=O`, the augmentation result is “inactive”.

`S=C(c1ccc(N2CCOCC2)cc1)N1CCCCC1`: the augmentation entry was “inactive”.

As to `COc1cccc(NC(=O)CN2CCN(c3ccccc3F)CC2)c1`, the augmentation entry is “inactive”.

With `CCN(CC)c1ccc2cc(NC(=O)CCC(=O)O)c(=O)oc2c1`, the augmentation result is “inactive”.

Regarding `CN(C)c1ccc(/C=C/c2ccncc2)cc1`, the augmentation is 42.9% (active).

`COC(=O)C1C2C=CC3(CN(CC4CCCO4)C(=O)C13)O2` (configuration not stated): the augmentation result was “inactive”.

`COc1ccc(-c2oc3ncn(CCN4CCOCC4)c(=N)c3c2-c2ccc(OC)cc2)cc1`: the augmentation entry was “inactive”.

`COc1ccccc1C1CC(c2ccc(C)cc2)Nc2ncnn21` (configuration not stated): the augmentation result is “inactive”.

As for `Cn1c(Cc2ccccc2)nnc1SCC(=O)c1ccc(Br)s1`, the augmentation result was “inactive”.

Take `CCOC(=O)C1=C(C)NC2=C(C(=O)CC(C)(C)C2)C1c1ccc(N(C)C)cc1` (configuration not stated): the augmentation entry is “inactive”.

As for `Cc1csc(NC(=O)c2ccccc2C(=O)O)n1`, the augmentation entry is “inactive”.

In the case of `O=C(O)c1ccc2c3c(ncnc13)-c1ccccc1C2=O`, the augmentation result is “inactive”.

For `CC(=O)Nc1ccc(N2CCN(Cc3ccccc3F)CC2)cc1`, the augmentation result was “inactive”.

As for `COC(=O)c1ccc2c(c1)C(=O)N(C1CCCCC1)C2=O`, the augmentation entry was “inactive”.

As for `CCOC(=O)CN1C2=NCCN2c2ccccc21`, the augmentation result was “inactive”.

For `Cc1ccc(C)c(N2CCN(C(=O)c3ccc(CS(=O)(=O)c4ccccc4C)o3)CC2)c1`, the augmentation entry was “inactive”.

`Cc1ccc2[nH]c(=O)c(C(c3nnnn3CCc3ccccc3)N3CCOCC3)cc2c1` (configuration not stated): the augmentation entry is “inactive”.

`CCOC(=O)CSc1nnc(CNC(=O)c2ccc(S(=O)(=O)N3CCCC3)cc2)n1C`: the augmentation entry was “inactive”.

Consider `O=C(Nc1nc(-c2ccc(S(=O)(=O)N3CCCCCC3)cc2)cs1)c1cccs1`, for which the augmentation result is “inactive”.

Regarding `O=C(c1ccc(S(=O)(=O)N2CCOCC2)cc1)N(c1ccc(F)cc1)C1C=CS(=O)(=O)C1` (configuration not stated), the augmentation result was “inactive”.

Turning to `COC(=O)Cc1c(C)c2ccc(OCC(=O)N3CCOCC3)cc2oc1=O`, the augmentation entry is “inactive”.

With `CCCc1ccc(C(C)NC(=O)c2cnccn2)cc1` (configuration not stated), the augmentation result is “inactive”.

For the compound `COc1ccc(CCn2c(-c3ccco3)nc3nc4ccccc4nc32)cc1`, the augmentation result was “inactive”.

Turning to `Cc1cccnc1NC(=O)CCCN1C(=O)c2ccccc2C1=O`, the augmentation result was “inactive”.

For the compound `Cc1cc(C)n(-c2nc3sc4c(c3c3nnc(SCC(N)=O)n23)CC(C)(C)OC4)n1`, the augmentation entry is “inactive”.

Take `Cc1ccc(C)c(CSc2nnc(CCN)o2)c1`: the augmentation entry is “inactive”.

For the compound `COC(=O)c1ccc(CNC(=O)CSc2nc3sc(C)c(C)c3c(=O)n2C)o1`, the augmentation entry was “inactive”.

For the compound `COc1cccc(C2C(C(=O)c3cccs3)=C(O)C(=O)N2CCCn2ccnc2)c1OC` (configuration not stated), the augmentation entry was “inactive”.

Turning to `CCCCNC(=O)Cn1c(=O)n(C)c2ccccc21`, the augmentation entry was “inactive”.

As for `CCCCOc1ccc(CSc2n[nH]c(C)n2)cc1`, the augmentation entry was “inactive”.

As to `COc1cc2[nH]c(=O)c(C(=O)NCCCN3CCCCC3)c(O)c2cc1OC`, the augmentation result was “inactive”.

In the case of `CCC(C)(C)n1nnnc1C(c1ccc(OC)c(OC)c1)N1CCN(c2ccc(F)cc2)CC1` (configuration not stated), the augmentation result was “inactive”.

Turning to `COc1ccc(-c2noc(C3CCCN(C(=O)CCc4ccccc4)C3)n2)cc1` (configuration not stated), the augmentation result was “inactive”.

Consider `O=C(Nc1cccc(F)c1)c1ccc2c(c1)OCO2`, for which the augmentation entry was “inactive”.

On to `CCOc1ccc(NC(=O)CCN2CCN(c3ccccc3)CC2)cc1`, for which the augmentation result was “inactive”.

Consider `Cc1ccc(O)c(-c2cc3ccccc3[nH]2)c1`, for which the augmentation entry was “inactive”.

With `c1ccc(Cn2nnnc2C(c2cccs2)N2CCSCC2)cc1` (configuration not stated), the augmentation result was “inactive”.

Regarding `CC(=O)Nc1ccc(Cl)cc1C(=O)O`, the augmentation result is “inactive”.

Regarding `c1ccc2c3nnc4n(c-3nc2c1)CCCS4`, the augmentation result was “inactive”.

Turning to `Cc1cc2c(=O)n(CC(=O)N3CCN(c4ccccc4)CC3)cnc2s1`, the augmentation entry was “inactive”.

Regarding `CCOc1cc(C2NC(=O)N(C)C(C)=C2C(=O)OC)cc(Br)c1O` (configuration not stated), the augmentation result is “inactive”.

Consider `COc1ccc2nc(NC(=O)c3ccoc3C)sc2c1`, for which the augmentation result was “inactive”.

On to `O=C(CSc1nnnn1-c1ccccc1)Nc1ccc(Cl)cc1`, for which the augmentation entry is “inactive”.

As for `O=c1cc(NCc2ccccc2)nc2n1CCCS2`, the augmentation result was “inactive”.

Regarding `COc1ccccc1CN1CC(C(=O)N2CCN(c3ccc(F)cc3)CC2)CC1=O` (configuration not stated), the augmentation entry is “inactive”.

`O=C(CSc1nnc(-c2ccncc2)o1)Oc1ccccc1`: the augmentation result was “inactive”.

On to `COc1ccc(CN2C(=O)c3ccccc3C2C(=O)NC2CCCC2)c(OC)c1` (configuration not stated), for which the augmentation entry was “inactive”.

`CC(=O)c1ccccc1Oc1nc(CN2CCOCC2)nc2scc(-c3cccs3)c12`: the augmentation entry is “inactive”.

With `COc1ccc(-c2noc(CN3CCC(Cc4ccccc4)CC3)n2)cc1`, the augmentation is 30.2%.

With `CCOC(=O)NC(c1ccccc1)C1CCCCC1=O` (configuration not stated), the augmentation entry is “inactive”.

For the compound `Cn1c(=O)cc(SCC(=O)NCc2cccnc2)c2ccccc21`, the augmentation entry was “inactive”.

For `CCOC(=O)N1CCN(C(=O)Cn2ncn3nc(-c4cccs4)cc3c2=O)CC1`, the augmentation result was “inactive”.

For the compound `O=C(c1ccccc1)c1ccc2nc[nH]c2c1`, the augmentation entry is “inactive”.

Consider `O=C1c2ccccc2C(Nc2ccc3nc(-c4cccnc4)[nH]c3c2)N1Cc1ccco1` (configuration not stated), for which the augmentation entry is “inactive”.

For the compound `CCC(=O)N1CCc2cc(S(=O)(=O)CCC(=O)Nc3ccc(C)c(F)c3)ccc21`, the augmentation result was “inactive”.

For the compound `CC(C)C(=O)N1CCN(c2nc(-c3ccccc3)c3c(c2C#N)CCCC3)CC1`, the augmentation entry was “inactive”.

Consider `CC(=O)SCCC(=O)Nc1ccccc1`, for which the augmentation entry was “inactive”.

For `CCOc1cc(N2CCOCC2)c(OCC)cc1NC(=O)CSc1cccc[n+]1[O-]`, the augmentation result was “inactive”.

As to `O=C(Cn1c(NCCO)nc2ccccc21)c1ccccc1`, the augmentation result is “inactive”.

For the compound `Cc1nc2cc(NC(=O)N3c4ccccc4CC3C)ccc2o1` (configuration not stated), the augmentation result is “inactive”.

As for `CCOC(=O)N1CCN(C(=O)COc2ccc(Br)cc2Cl)CC1`, the augmentation was 61.2%.

With `Cc1ccc(NC(=O)CSc2nnc(NC(=O)CN3CCOCC3)s2)cc1`, the augmentation result was “inactive”.

For `C=CCSc1n[nH]c(-c2ccc(OC)cc2)n1`, the augmentation result is “inactive”.

Turning to `Cc1nnc(NC(=O)CSc2nc3c(c(=O)n2C)SC(C)C3)s1` (configuration not stated), the augmentation entry is “inactive”.

`CCc1cc2ccc(C)cc2nc1SCC(=O)N1CCN(C(=O)c2ccco2)CC1`: the augmentation result was “inactive”.

On to `COc1ccc(-c2nnc(SCC(=O)NC(C)c3ccccc3)o2)cc1` (configuration not stated), for which the augmentation result was “inactive”.

As for `Cc1noc(C)c1COc1cccc(C(=O)Oc2ccc3c(c2)OCO3)c1`, the augmentation result is “inactive”.

Turning to `Cc1cc(=O)n2nc(N3CCCC(C(=O)N4CCc5ccccc54)C3)sc2n1` (configuration not stated), the augmentation result is “inactive”.

On to `CC(O)c1nc2ccccc2n1C1CCCCC1` (configuration not stated), for which the augmentation entry is “inactive”.

On to `COc1cc(NC(=O)C2CCCN2S(=O)(=O)c2cccc3cccnc23)cc(OC)c1OC` (configuration not stated), for which the augmentation entry was “inactive”.

For `Cc1nc2cc(-n3ccc(=O)cc3)ccc2n1-c1ccccc1`, the augmentation entry was “inactive”.

For `COc1ccc(C(=O)Nc2nc(C)c(C(=O)N(C)C)s2)cc1OC`, the augmentation entry is “inactive”.

On to `Cc1cc(OCC(O)CN2CCN(CCO)CC2)ccc1C(C)C` (configuration not stated), for which the augmentation result is “inactive”.

With `Oc1cccc(C=NCc2ccccc2)c1O`, the augmentation was 61.8% (active).

As for `COc1ccccc1C(O)P(=O)(OC(C)C)c1ccc(N(C)C)cc1` (configuration not stated), the augmentation entry is “inactive”.

Take `CCOc1ccc(OCC)c(NC(=O)CCCN2C(=O)c3cccnc3C2=O)c1`: the augmentation entry is “inactive”.

Turning to `CCN1CCN(c2nc(C)nc3c2sc(=S)n3C)CC1`, the augmentation result is “inactive”.

For `COc1cccc(NC(=O)CSc2nnc(-c3cccs3)n2C)c1`, the augmentation result is “inactive”.

For `O=c1c2cn[nH]c2nc(SCc2ccc3c(c2)OCCO3)n1-c1ccccc1`, the augmentation result was “inactive”.

For the compound `O=C1C2CCCN2C(c2ccc(Cl)cc2)N1c1nccs1` (configuration not stated), the augmentation entry is “inactive”.

For the compound `CCCCn1nnc(NC(=O)c2cc3ccccc3o2)n1`, the augmentation entry was “inactive”.

With `CCOC(=O)c1ccccc1NC(=O)CSc1nc2c(c(=O)n(C)c(=O)n2C)n1C`, the augmentation entry was “inactive”.

Take `CCOC(=O)c1[nH]c(C)c(C(=O)Nc2ccc(Cl)cc2)c1C`: the augmentation result is “inactive”.

With `COc1cc(-c2nc(S(=O)(=O)c3ccccc3)c(N3CCOCC3)o2)cc(OC)c1OC`, the augmentation result was “inactive”.

`FC(F)Sc1nnc(-c2cccs2)n1-c1ccccc1`: the augmentation result is “inactive”.

Consider `Cc1cc(C)nc(N2CCCC(C(=O)Nc3nc4ccc(S(C)(=O)=O)cc4s3)C2)n1` (configuration not stated), for which the augmentation result is “inactive”.

Turning to `O=c1c2[nH]c3ccccc3c2ncn1CCCn1ccnc1`, the augmentation entry was “inactive”.

With `CCCCSc1nnc([C@H](C)NC(=O)OC(C)(C)C)o1`, the augmentation entry was “inactive”.

Take `CCC(=O)N1CCc2cc(S(=O)(=O)CCC(=O)Nc3c(C)n(C)n(-c4ccccc4)c3=O)ccc21`: the augmentation was 70.3% (active).

Consider `CCOc1ccccc1C(=O)NC(C)c1ccc2c(c1)OCO2` (configuration not stated), for which the augmentation entry is “inactive”.

Consider `CCCCn1c(SCc2cccnc2)nc2c1c(=O)n(C)c(=O)n2C`, for which the augmentation entry is “inactive”.

As to `Cc1ccc(S(=O)(=O)N2CCC(C(=O)NCCN3CCCCCC3)CC2)cc1`, the augmentation result is “inactive”.

Regarding `CCc1ccccc1NC(=O)C(CC)Sc1nc2cc3c(cc2c(=O)n1Cc1ccco1)OCO3` (configuration not stated), the augmentation entry was “inactive”.

As to `Cc1cccc(CCNC(=O)C2CCCN(S(=O)(=O)c3cnc[nH]3)C2)c1` (configuration not stated), the augmentation result is “inactive”.

Consider `CCOC(=O)C1CN(S(=O)(=O)c2ccc(C)cc2)CCN1S(=O)(=O)c1ccc(C)cc1` (configuration not stated), for which the augmentation entry is “inactive”.

Turning to `COc1cccc(NC(=O)N2CCC(N3CCCCC3)CC2)c1`, the augmentation entry is “inactive”.

Regarding `CCc1nnc(NC(=O)c2ccc(S(=O)(=O)NCC(C)C)cc2)s1`, the augmentation entry is “inactive”.

With `COc1ccc(S(=O)(=O)NCCOc2ccccc2)cc1OC`, the augmentation entry is “inactive”.

On to `CN(C)c1ccc(CNn2cnnc2)cc1`, for which the augmentation result is “inactive”.

Regarding `CC(C)N=c1cc2n(-c3ccc(Cl)cc3)c3ccccc3nc-2cc1Nc1ccc(Cl)cc1`, the augmentation is 74% (active).

For the compound `O=C(CCN1C(=O)COc2ccccc21)NCCN1CCN(c2cccc(Cl)c2)CC1`, the augmentation result was “inactive”.

As for `O=C(CCSc1nc(-c2ccco2)cc(C(F)(F)F)n1)NCCc1ccccc1`, the augmentation result was “inactive”.

In the case of `CCOC(=O)c1[nH]c2ccccc2c1NC(=O)C(CC)CC`, the augmentation entry is “inactive”.

On to `COCCn1c(CN2CCN(c3cccc(Cl)c3)CC2)nc2c1c(=O)n(C)c(=O)n2C`, for which the augmentation result was “inactive”.

In the case of `Cc1c(Cl)cccc1N1C(=O)c2ccccc2C1=O`, the augmentation result was “inactive”.

With `CCCC(=O)Nc1cc(C)c(NC(=O)c2ccccn2)cn1`, the augmentation result is “inactive”.

On to `CCCSc1nnc(N2C(=O)CC(c3ccsc3)C3=C2CCCC3=O)s1` (configuration not stated), for which the augmentation entry is “inactive”.

Consider `O=C(OC1CCOC1=O)c1ccc2ccccc2n1` (configuration not stated), for which the augmentation entry is “inactive”.

On to `O=c1oc2c3c4c(cc2cc1-c1nc2ccccc2[nH]1)CCCN4CCC3`, for which the augmentation was 100% (active).

In the case of `COc1cccc(NC(=O)N2CCN(c3cccc(C)c3C)CC2)c1`, the augmentation was 100% (active).

As to `Cc1cc(C)c2c(n1)nn1c(C3CC3)cc(C(F)(F)F)nc21`, the augmentation entry was “inactive”.

With `CCCc1[nH]nc2c1C(c1cccc(OC(=O)c3ccco3)c1)C(C#N)=C(N)O2` (configuration not stated), the augmentation entry was “inactive”.

These data come from PubChem BioAssay AID455 (Sanford-Burnham Center for Chemical Genomics, 2006).
